Screening results (PubChem BioAssay)
Compounds with a hit are over-represented: about 2.4% of the library has one in this group of screens.
APE1 inh: APE1 (human) endonuclease inhibition. P27695. recombinant APE1, TAMRA/BHQ-2 abasic DNA cleavage fluorescence. Potency, µM (doses to about 65.8 µM), inactives show top-dose activity change, negative = inhibition, actives largely listed as inhibitors. 350,000 tested, 0.35% active. AID 2517;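 also: potency is read from the fitted curve at half-maximal effect; plate controls were vehicle for no effect and reference inhibitor for full effect; nearly all actives have a fitted effect of over 55% in size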
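Compound pre-exposure to 0.75 nM APE1, 15 min at ambient temperature. Reaction initiated with 50 nM TAMRA/BHQ-2 THF substrate, read immediately in kinetic mode, 525 nm excitation, 598 nm emission.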
GLS inhibitor: inhibitors of human glutaminase (GLS); O94925; GLS enzymatic activity, qHTS titration; Potency, µM (doses to about 45.5 µM), for the others: at the top dose activity change, negative = inhibition, actives largely listed as inhibitors; 410,000 tested, 0.21% active; also: potency is read from the fitted curve at half-maximal effect; % is scaled to controls: 0 for no effect and ±100 for the full control effect
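Glutamate formation by hKGA was monitored fluorometrically using coupled glutamate oxidase, HRP and Amplex Red. Substrate was added as 1 mM L-glutamine solution; incubation was 30 min at RT after an initial read.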
POLI inh: inhibitors of human DNA polymerase iota; Q9UNA4; Pol iota fluorescent replication assay, 10 min; Potency, µM (top dose mostly 115 µM), for the others: top-dose activity, negative = inhibition, actives largely listed as inhibitors; 390,000 tested, 1% active; AID 588590; also: potency is read from the fitted curve at half-maximal effect
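Pol iota at 10 nM preincubated 15 min with compounds at room temperature; reaction started with fluorescent substrate, 50 nM final. Fluorescence read kinetically at 0 and 10 min; buffer-only wells as negative control.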
Pol kappa inh-1: blocks human DNA polymerase kappa activity; purified Pol kappa, fluorescent DNA synthesis assay, 10 min; Potency, µM (series often up to 107 µM), without a hit: top-dose activity, negative = inhibition, most hits filed as inhibitors; 400,000 tested, 0.53% active; also: potency is read from the fitted curve at half-maximal effect; % is scaled to controls: 0 for no effect and ±100 for the full control effect
Target sequence (Q9UBT6 whole entry, looked up): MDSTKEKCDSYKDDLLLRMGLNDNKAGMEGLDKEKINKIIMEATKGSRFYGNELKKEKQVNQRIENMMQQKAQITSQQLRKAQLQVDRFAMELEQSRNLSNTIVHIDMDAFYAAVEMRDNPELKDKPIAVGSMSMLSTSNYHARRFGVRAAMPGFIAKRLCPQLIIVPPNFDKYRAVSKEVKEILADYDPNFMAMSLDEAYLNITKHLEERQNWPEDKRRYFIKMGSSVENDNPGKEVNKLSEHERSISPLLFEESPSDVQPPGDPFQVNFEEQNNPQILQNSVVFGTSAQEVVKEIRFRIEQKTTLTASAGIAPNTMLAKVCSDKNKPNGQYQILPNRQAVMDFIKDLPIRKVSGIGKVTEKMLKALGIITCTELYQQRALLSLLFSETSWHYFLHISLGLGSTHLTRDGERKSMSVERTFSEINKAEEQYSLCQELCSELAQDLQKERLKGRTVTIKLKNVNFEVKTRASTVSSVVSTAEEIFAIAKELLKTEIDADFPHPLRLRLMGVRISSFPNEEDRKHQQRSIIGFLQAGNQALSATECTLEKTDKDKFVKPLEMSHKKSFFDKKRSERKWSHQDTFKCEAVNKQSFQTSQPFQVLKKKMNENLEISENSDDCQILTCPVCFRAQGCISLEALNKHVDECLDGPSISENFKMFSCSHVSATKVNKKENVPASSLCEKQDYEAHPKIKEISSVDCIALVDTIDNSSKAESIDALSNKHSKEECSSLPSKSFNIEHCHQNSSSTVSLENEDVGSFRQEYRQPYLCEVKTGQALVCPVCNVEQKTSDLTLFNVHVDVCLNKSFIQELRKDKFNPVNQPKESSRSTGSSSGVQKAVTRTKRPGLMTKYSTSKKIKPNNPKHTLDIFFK
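Kinetic fluorescence readout at 0 and 10 min followed reaction start with substrate at 50 nM final. Beforehand, enzyme (10 nM Pol kappa) stood 15 min with compound at room temperature; buffer-only wells were negative controls.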
Pol beta inh: DNA polymerase beta (human) inhibition; P06746; Pol beta primer extension/strand displacement, fluorescence kinetic; Potency, µM (titrated, usually from 114 µM), for inactives: at the highest dose activity change, negative = inhibition, most hits filed as inhibitors; 340,000 tested, 1.3% active; AID 485314; also: potency is read from the fitted curve at half-maximal effect; % is scaled to controls: 0 for no effect and ±100 for the full control effect
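Human Pol beta at 10 nM; strand-displacement substrate 50 nM final. Compound exposure 15 min at room temperature before start, reaction 10 min at room temperature.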
Pol eta inh-1: DNA polymerase eta (human) inhibition; recombinant Pol eta, fluorescent DNA replication assay; Potency, µM (series often up to 114 µM), inactives show at the top dose activity change, negative = inhibition, usual class: inhibitors; 390,000 tested, 1.2% active; AID 588591; also: potency is read from the fitted curve at half-maximal effect; % is scaled to controls: 0 for no effect and ±100 for the full control effect
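Pol eta at 10 nM preincubated with compounds 15 min at room temperature; reaction started with fluorescent substrate (50 nM final) and read kinetically at 0 and 10 min.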
GALK confirm: galactokinase (human) inhibition, confirmation | shares compounds with Pol eta inh-1 | purified GALK, Kinase-Glo ATP depletion luminescence | Potency, µM (top dose mostly 115 µM), for inactives: top-dose activity, negative = inhibition, most hits filed as inhibitors | 150 tested, 70% active | AID 2015
GALK redox cs: redox cycling activity in phenol red-HRP assay. shares compounds with Pol eta inh-1. Phenol red-HRP H2O2 redox cycling, absorbance 600 nm. Potency, µM (top dose mostly 115 µM), without a hit: at the top dose activity change, negative = H2O2 signal, actives largely listed as inhibitors. 150 tested, 40% active
HEK293 tox: HEK-293 cytotoxicity, GALK inhibitor secondary. AID 2547. Potency, µM (doses to about 46.1 µM), for inactives: at the highest dose activity change, negative = cytotoxicity, hits mostly inhibitors. shares compounds with Pol eta inh-1. HEK-293 viability, ATP luminescence (CellTiter-Glo), 24/48 h. 170 tested, 10% active; also: potency is read from the fitted curve at half-maximal effect; % is scaled to controls: 0 for no effect and ±100 for the full control effect
Pol kappa inh-2: Pol kappa (human) inhibition, cherry-pick confirmation. shares compounds with Pol eta inh-1. purified Pol-kappa, fluorescent strand-displacement substrate. Potency, µM, most hits filed as inhibitors. 920 tested, 76% active; also: potency is read from the fitted curve at half-maximal effect
Pol eta inh-2: confirmation of human DNA polymerase eta inhibitors; shares compounds with Pol eta inh-1; Pol eta primer extension, TAMRA/BHQ fluorescence, 10 min; Potency, µM, usual class: inhibitors; 2,600 tested, 64% active; also: potency is read from the fitted curve at half-maximal effect
The depositor's hits bear a star; ? = inconclusive; . = no result given; [ ] = dose if it differs, or a comment. Calls follow the shape of the dose curve; as a rule, active = well fitted curve in the direction sought with a large enough effect; inconclusive = small, poorly fitted or top-dose-only effect, or another doubt; inactive = no such curve, though single readings can be large; an effect the other way counts as inactive or inconclusive.

SMILES | APE1 inh | GLS inhibitor | POLI inh | Pol kappa inh-1 | Pol beta inh | Pol eta inh-1 | Pol eta inh-2 | others
CC[N+](CC)(CC)CCOc1ccc(/C=C\c2ccccc2)cc1 | -2% | . | . | -7%[19.4 µM] | . | . | .
COc1ccccc1/C=C1\S/C(=N/NC(=O)c2cccc(Br)c2)NC1=O | -1% | 2% | 6% | -22% | -27% | 40µM* | ?
CN1CCCN(S(=O)(=O)c2ccccc2)CC1 | 1% | -6% | 3% | -19% | 45% | -19% | .
Cc1cc(SCC(=O)c2ccc3c(c2)OCO3)nc2ccccc12 | -3% | -4% | -1% | -17% | 0% | -8% | .
COc1cccc(NC(=O)C(=O)NCC(c2ccco2)N2CCc3ccccc3C2)c1 (stereo unspecified) | -1% | 6% | 16% | -8% | . | -22% | .
O=C(COc1ccc([N+](=O)[O-])cc1)Nc1nnc(-c2cccnc2)s1 | ? | -17% | 18µM* | ? | 16µM* | 40µM* | ? | Pol kappa inh-2=47*
C#Cc1ccc([C@H]2C=C(C(=O)O)O[C@@H](OCCCCO)C2)cc1 | . | -6% | 50µM* | ? | . | 20µM* | . | Pol kappa inh-2=?
CC(=O)c1ccc(S(=O)(=O)Nc2ccc(C(=O)NCC(c3ccco3)N3CCCC3)cc2)cc1 (stereo unspecified) | . | 5% | . | . | . | 20µM* | ? | Pol kappa inh-2=?
O=C(Nc1ccccc1)/C(=C/c1ccc([N+](=O)[O-])cc1)NC(=O)c1ccco1 | 72% | -15% | 12% | -1% | -1% | -5% | .
CCOc1ccc(CN(C(=O)/C=C/c2ccco2)C2CCS(=O)(=O)C2)cc1 (stereo unspecified) | 3% | -22% | ? | -20% | ? | 0% | .
O=C1NC(=S)SC1=Cc1ccccc1Br | . | 24% | ? | -10% | . | ? | .
COc1ccc(OC)c(NC(=O)CSc2nc3n[nH]c(C)c3c(=N)n2-c2cccc(Cl)c2C)c1 | 16% | 7% | -3% | -7% | 1% | -6% | .
O=C(Nc1ccc(S(=O)(=O)O)cc1)c1ccc2c(c1)S(=O)(=O)c1ccccc1C2=O | . | 2% | 8% | -3% | . | 28µM* | 67*
Cc1nnc(SCC2=C(C(=O)O)N3C(=O)C(NC(=O)Cn4nc(C(F)F)c(Cl)c4C)C3SC2)s1 (stereo unspecified) | ? | 74% | -62% | 50µM* | 25µM* | 20µM* | 76*
C#CCN(C[C@@H]1[C@@H](OC(=O)NCC2CCCCC2)[C@@H](OC(=O)NCC2CCCCC2)Cn2c(=O)ccc(=O)n21)S(=O)(=O)c1ccc(C)cc1 | . | -2% | . | . | . | -12% | .
Cc1cc(/C=C(/C#N)c2nc3ccccc3[nH]2)c(C)n1-c1ccccc1C(=O)O | ? | 111% | 11µM* | ? | 20µM* | 18µM* | 38* | Pol kappa inh-2=17*
O=C1NC(=S)NC1=Cc1ccco1 | . | ? | ? | ? | . | 13µM* | 76* | Pol kappa inh-2=34*
Nc1nc(NCCOCCO)nc(NCC2CCCO2)c1[N+](=O)[O-] (stereo unspecified) | -2% | -2% | 18% | -14% | 26% | 1% | .
COC(=O)C(NC(C)=O)(Nc1ccccc1)C(=O)OC | 1% | 3% | 22% | -7% | 7% | 10% | .
O=C(/C=C/c1ccco1)Nc1ccccc1C(=O)Nc1cccc(C(=O)O)c1 | ? | 6% | 20µM* | ? | -50% | 18µM* | 30* | Pol kappa inh-2=24*
O=C(Cn1c(=O)n(CC2CCC(C(=O)NCCc3ccccc3)CC2)c(=O)c2ccccc21)Nc1ccccc1 (stereo unspecified) | . | 6% | ? | -21% | 2% | -13% | .
CCOC(=O)c1c(NC(=O)COC(=O)c2ccc(O)cc2)sc(C(=O)N(C)C)c1C | 0% | 0% | 32% | 2% | 1% | 9% | .
O=C1ON=C(c2ccccc2)/C1=C/c1ccc(O)c(O)c1 | -10% | 17% | ? | 12% | -17% | 22µM* | 60* | GALK confirm=?;GALK redox cs=-16%;HEK293 tox=-3%
COc1cccc(CNC(=O)CCC2CCCN(C(=O)c3csc(C(C)C)n3)C2)c1 (stereo unspecified) | 1% | 2% | 28% | 3% | 63% | 2% | .
COc1ccc(C(=O)NNC(=O)CSc2nnc(COc3ccc4ccccc4c3)n2C)cc1 | 2% | 9% | 8% | -10% | 18% | 8% | .
SMILES | APE1 inh | GLS inhibitor | POLI inh | Pol kappa inh-1 | Pol beta inh | Pol eta inh-1 | Pol eta inh-2 | others
CCN(CC)c1ccc(/C=C2/C(=O)c3ccc(C(=O)O)cc3C2=O)cc1 | ? | ? | 18µM* | 79µM* | ? | 3.5µM* | 38* | Pol kappa inh-2=7.5*
Clc1ccc(C2=C3CCCCn4c(-c5ccccc5)c[n+](c43)C2)cc1 | 1% | -2% | 11% | -11% | ? | ? | .
COc1cc(/C=C2\SC(=S)N(c3cccnc3)C2=O)ccc1O | -6% | ? | ? | ? | ? | 4% | .
Cc1cccc(OCC(=O)OCc2cc(=O)n3nc(-c4cccs4)sc3n2)c1 | . | -10% | ? | ? | 25µM* | ? | ?
Cc1ccc(S(=O)(=O)Oc2ccc(/C=C3/C(=N)N4C(=NC3=O)SN=C4S(C)(=O)=O)cc2)cc1 | -22% | 5% | ? | -27% | 1% | 28µM* | 67* | GALK confirm=30µM*;GALK redox cs=0%;HEK293 tox=0%
O=C(O)/C=C/C(=O)N1Cc2cc3ccccc3nc2C1 | 70% | ? | ? | ? | ? | 50µM* | 76*
O=C(N/N=C\c1ccccn1)C1c2ccccc2Oc2ccccc21 | 6% | 3% | 72% | -8% | 38% | -5% | .
